{"source": "PubChem BioAssay (EPA / NIEHS)", "note": "Results filed as inconclusive are left out. Activity calls are given as the source filed them. Rule for the calls, unless noted: active = hit-call score of the fitted dose curve at least 0.9, where 1 is the maximum; inactive = score below 0.9.", "data": [{"tested_on": "not listed separately", "assay": "CCTE_Deisenroth_5AR_NBTE_donor: CCTE's 5alpha-reductase NanoBRET Target Engagement Assay […], Deisenroth Lab (AID 2284319)", "details": "actives raise or lower the signal", "summary_of_the_method": "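In this secondary endpoint, donor luminescence from SRD5A2-NanoLuc in transfected HEK293T flags artifacts. Test chemical (10 nM - 29.9 uM) is present five hours, tracer the last two; mock-tracer wells run plate-matched; data fitted bidirectionally against DMSO.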", "values": [{"smiles": "O=c1c(O)c(-c2ccc(O)c(O)c2)oc2cc(O)cc(O)c12", "AC50": "26.7 µM (active)"}, {"smiles": "OC[C@@H](O)[C@@H](O)[C@H](O)[C@H](O)CO", "outcome": "inactive"}, {"smiles": "COc1cc(-c2nc(NC(=O)c3cc4cc(C)cc(C)c4n3CC(=O)O)sc2CCC2CCCCC2)c(OC)cc1Cl", "outcome": "inactive"}, {"smiles": "CCCCCCCCCCC", "outcome": "inactive"}, {"smiles": "COc1cc(S(=O)(=O)O)c(C)cc1N=Nc1c(O)ccc2cc(S(=O)(=O)O)ccc12", "AC50": "24.8 µM (active)"}, {"smiles": "COc1ccc(C)cc1N", "outcome": "inactive"}, {"smiles": "CC=Cc1ccc(O)c(OC)c1", "outcome": "inactive"}, {"smiles": "C1CCC(SSC2CCCCC2)CC1", "outcome": "inactive"}, {"smiles": "CCCCOC(=O)CCCCCCCCC(=O)OCCCC", "outcome": "inactive"}, {"smiles": "CCCCC(CC)COC(=O)CC(C(=O)OCC(CC)CCCC)S(=O)(=O)O", "note": "(stereo not given)", "AC50": "62.2 µM (active)"}, {"smiles": "Oc1ccc2ccccc2c1N=Nc1ccccc1", "outcome": "inactive"}]}, {"tested_on": "not listed separately", "assay": "CCTE_Deisenroth_5AR_NBTE_acceptor: CCTE's 5alpha-reductase NanoBRET Target Engagement Assay - Autofluorescence Screen, Deisenroth Lab (AID 2284321)", "details": "actives raise or lower the signal", "summary_of_the_method": "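HEK293T cell-based NanoBRET assay read 5 h after dosing; this acceptor channel serves as an autofluorescence artifact screen. Chemicals at nominal 100 uM were scanned in three independent runs (n=3), excitation 460 nm. Fitting was bidirectional versus DMSO baseline.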", "values": [{"smiles": "O=c1c(O)c(-c2ccc(O)c(O)c2)oc2cc(O)cc(O)c12", "AC50": "23.3 µM (active)"}, {"smiles": "OC[C@@H](O)[C@@H](O)[C@H](O)[C@H](O)CO", "outcome": "inactive"}, {"smiles": "COc1cc(-c2nc(NC(=O)c3cc4cc(C)cc(C)c4n3CC(=O)O)sc2CCC2CCCCC2)c(OC)cc1Cl", "outcome": "inactive"}, {"smiles": "CCCCCCCCCCC", "outcome": "inactive"}, {"smiles": "COc1cc(S(=O)(=O)O)c(C)cc1N=Nc1c(O)ccc2cc(S(=O)(=O)O)ccc12", "outcome": "inactive"}, {"smiles": "COc1ccc(C)cc1N", "outcome": "inactive"}, {"smiles": "CC=Cc1ccc(O)c(OC)c1", "outcome": "inactive"}, {"smiles": "C1CCC(SSC2CCCCC2)CC1", "outcome": "inactive"}, {"smiles": "CCCCOC(=O)CCCCCCCCC(=O)OCCCC", "outcome": "inactive"}, {"smiles": "Oc1ccc2ccccc2c1N=Nc1ccccc1", "outcome": "inactive"}]}, {"tested_on": "SRD5A2 (gene 6716)", "assay": "CCTE_Deisenroth_5AR_NBTE_ratio: CCTE's 5alpha-reductase NanoBRET Target Engagement Assay - Ratio, Deisenroth Lab (AID 2284322)", "details": "actives raise or lower the signal", "summary_of_the_method": "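HEK293T transiently expressing SRD5A2-NanoLuc; cells exposed to chemical (8-point, 10 nM - 29.9 uM) for 5 h total, testosterone tracer added for final 2 h. NanoBRET acceptor/donor ratio (650/460 nm), bidirectional fit vs DMSO.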", "values": [{"smiles": "O=c1c(O)c(-c2ccc(O)c(O)c2)oc2cc(O)cc(O)c12", "outcome": "inactive"}, {"smiles": "OC[C@@H](O)[C@@H](O)[C@H](O)[C@H](O)CO", "outcome": "inactive"}, {"smiles": "COc1cc(-c2nc(NC(=O)c3cc4cc(C)cc(C)c4n3CC(=O)O)sc2CCC2CCCCC2)c(OC)cc1Cl", "AC50": "26.3 µM (active)"}, {"smiles": "CCCCCCCCCCC", "outcome": "inactive"}, {"smiles": "COc1cc(S(=O)(=O)O)c(C)cc1N=Nc1c(O)ccc2cc(S(=O)(=O)O)ccc12", "AC50": "60.2 µM (active)"}, {"smiles": "COc1ccc(C)cc1N", "outcome": "inactive"}, {"smiles": "CC=Cc1ccc(O)c(OC)c1", "outcome": "inactive"}, {"smiles": "C1CCC(SSC2CCCCC2)CC1", "outcome": "inactive"}, {"smiles": "CCCCOC(=O)CCCCCCCCC(=O)OCCCC", "outcome": "inactive"}, {"smiles": "CCCCC(CC)COC(=O)CC(C(=O)OCC(CC)CCCC)S(=O)(=O)O", "note": "(stereo not given)", "AC50": "75.3 µM (active)"}, {"smiles": "Oc1ccc2ccccc2c1N=Nc1ccccc1", "outcome": "inactive"}]}, {"tested_on": "not listed separately", "assay": "VALA_TUBHUV_Antagonist_TubuleLength: VALA Sciences human Umbilical Vein Endothelial Tubule Formation (TUBHUV) Antagonism Assay (AID 2284325; active = hit-call score of the fitted dose curve at least 0.9, where 1 is the maximum)", "details": "not given", "summary_of_the_method": "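HUVEC–HDF co-culture (1:3) pre-grown 3 days with 10 ng/ml VEGF, then 3 days with compound plus VEGF. Fixed, nuclear and CD31 stained; total tubule length by imaging versus 0.1% DMSO; suramin 100 uM positive control.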", "values": [{"smiles": "CCCc1cc(=O)[nH]c(=S)[nH]1", "outcome": "inactive"}, {"smiles": "COC(=O)c1ccc(O)cc1", "outcome": "inactive"}, {"smiles": "CCCCC(CC)COC(=O)CC(C(=O)OCC(CC)CCCC)S(=O)(=O)O", "note": "(stereo not given)", "AC50": "73 µM (active)"}]}, {"tested_on": "not listed separately", "assay": "TAMU_PeakParms_SingleDonor1434_Asystole: Texas A&M University (TAMU) 1.5-hr Human Induced Pluripotent Stem Cell (iPSC)-derived Cardiomyocytes Calcium (Ca+2) Flux Assay for Cardiotoxicity: Asystole (quiescence of beating) (AID 2284328; active = hit-call score of the fitted dose curve at least 0.9, where 1 is the maximum)", "details": "not given", "procedure": "TAMU_PeakParms is a cell-based, multiplexed-readout assay that uses iPSC-derived cardiomyocytes with measurements taken at 1.5 hours after chemical dosing in a microplate: 384-well plate.TAMU_PeakParms_SingleDonor1434_Chronotopy is a phenotype derived from the peak.freq.avg parameter and uses an EC95 as its POD (95% decrease in beat rate, compared to controls). Peak.Freq.Avg measures the average peak frequency, in beats per second, using Fluorescence intensity as a functional reporter from Calcium (Ca+2) flux assay technology. There is no preprocessing performed on the data used to model this phenotype.Data from the assay component TAMU_PeakParms_SingleDonor1434_Asystole was analyzed into 1 assay endpoint. This assay endpoint, TAMU_PeakParms_SingleDonor1434_Asystole, was analyzed in the positive analysis fitting direction relative to DMSO as the negative control and baseline of activity. Using a type of functional reporter, loss-of-signal activity can be used to understand changes in the cardiac function. To generalize the intended target to other relatable targets, this assay endpoint is annotated to the cardiomyocyte function intended target family, where the subfamily is cessation of beating.\nEach test compound from the chemical master plates was transferred into new tissue culture-treated 384-well microplates using acoustic dispensing (Labcyte Echo 550, Beckman Coulter, Indianapolis, IN) in amounts that would result in 5x concentrations (1, 5, 50, 500 uM) in the working plate in a final volume of 50 uL. Chemicals were randomly divided into 16 separate 384-well plates for screening such that the outer-most wells were left empty (308 wells were used on each plate). Fifteen of the plates contained unique test chemicals (n = 65 chemicals, 4 concentrations, one replicate each), positive controls (n = 10 chemicals, one concentration, 3 replicates each), vehicle (0.5% DMSO, n = 12), and media-only (n = 6) wells. Plate 16 contained test chemicals (n = 54 chemicals, 4 concentrations, one replicate each), inter-plate replicates (n = 11 chemicals with replicates, 4 concentrations, one replicate each), and the same design of positive controls and vehicle- and media-only wells as other plates. These plates were stored at -80C until the day of the assay. On assay day, the 5x concentrated chemical working plate was prepared by adding 50 uL cardiomyocyte maintenance medium containing 2.5% v/v DMSO to each well of the microplates. Then, 12.5 uL of 5x concentrated test chemical solution was added to the test plate to yield final concentrations of 0.2, 1, 10, and 100 uM in 0.5% v/v DMSO using the liquid handling robotics of the FLIPR Tetra. FLIPR Tetra settings were optimized to mix and then transfer test chemicals to the microplate at height = 40 uL, speed = 1 uL/sec, and removal speed = 6 mm/sec, resulting in a total volume of 62.5 uL/well with 0.5% v/v DMSO in cardiomyocyte maintenance medium. Immediately after chemical transfer, cells were incubated 37C and 5% CO2 for 90 minutes. Next, the total volume of cell culture medium containing Ca2+ dye (from the Ca2+ flux assay conducted first) was aspirated and replaced with 25 uL/well pre-warmed staining solution with fluorescent probes for nuclei and mitochondria (2.2 ug/mL Hoechst 33342 and 0.2 uM MitoTracker Orange in cardiomyocyte maintenance medium with 1:500 penicillin/streptomycin solution). Microplates were then incubated at standard conditions for 15 minutes, the staining solution was aspirated, and 25 uL/well pre-warmed fresh maintenance medium containing 1:500 penicillin/streptomycin solution was added to each well to wash before proceeding to image acquisition. Images of each well at 10x magnification were acquired in succession using DAPI (Hoechst 33342 for nuclear staining), TRITC (MitoTracker Orange for mitochondrial staining), and FITC (Ca2+ dye) filters.", "values": [{"smiles": "CCCc1cc(=O)[nH]c(=S)[nH]1", "outcome": "inactive"}, {"smiles": "COC(=O)c1ccc(O)cc1", "outcome": "inactive"}, {"smiles": "O=c1[nH]cc(F)c(=O)[nH]1", "outcome": "inactive"}, {"smiles": "O=C(O)CCCCC(=O)O", "outcome": "inactive"}, {"smiles": "CC(=O)Oc1ccccc1C(=O)O", "outcome": "inactive"}, {"smiles": "CCOc1ccc2c(c1)C(C)=CC(C)(C)N2", "outcome": "inactive"}]}, {"tested_on": "Brachyury (BRA) Protein Expression, Deisenroth Lab, TBXT (gene 6862)", "assay": "CCTE_Deisenroth_DEVTOX-GLR_legacy_Bra: (Legacy) CCTE's DevTox GLR-Endo Assay Evaluation of Brachyury (BRA) Protein Expression, Deisenroth Lab (AID 2284329)", "details": "not given", "summary_of_the_method": "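RUES2-GLR human pluripotent cells are differentiated for 48 h and receive two chemical exposures 24 h apart, at 10 concentrations from 1 nM to 200 uM. Cells are fixed, nuclei stained and imaged. Bra+ cells are those with mean Bra intensity over 5x BMAD above the pluripotent control median, expressed as a percentage of cell count, after subtracting the 0.2% DMSO control median.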", "values": [{"smiles": "CCCc1cc(=O)[nH]c(=S)[nH]1", "outcome": "inactive"}, {"smiles": "O=c1[nH]cc(F)c(=O)[nH]1", "AC50": "16.5 µM (active)"}, {"smiles": "COc1ccc2c(c1)c(CC(=O)O)c(C)n2C(=O)c1ccc(Cl)cc1", "AC50": "5.9 µM (active)"}, {"smiles": "CC1=C(/C=C/C(C)=C/C=C/C(C)=C/CO)C(C)(C)CCC1", "AC50": "67.5 µM (active)"}, {"smiles": "COc1cccc2c1C(=O)c1c(O)c3c(c(O)c1C2=O)C[C@@](O)(C(=O)CO)C[C@@H]3O[C@H]1C[C@H](N)[C@H](O)[C@H](C)O1", "AC50": "7.41 µM (active)"}]}, {"tested_on": "not listed separately", "assay": "CCTE_Deisenroth_DEVTOX-GLR_legacy_CellCount: (Legacy) Viability Assessment in CCTE's DevTox GLR-Endo Assay, Deisenroth Lab (AID 2284331)", "details": "actives raise or lower the signal", "summary_of_the_method": "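Seed RUES2-GLR 24 h; differentiate 48 h, dosing at 0 and 24 h; fix, stain nuclei; image 5 fields/well; count nuclei. Conc. 1 nM - 200 uM, single technical replicate, n=4 experiments; bidirectional fit vs 0.2% DMSO.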", "values": [{"smiles": "CCCc1cc(=O)[nH]c(=S)[nH]1", "outcome": "inactive"}, {"smiles": "O=c1[nH]cc(F)c(=O)[nH]1", "AC50": "5.95 µM (active)"}, {"smiles": "COc1ccc2c(c1)c(CC(=O)O)c(C)n2C(=O)c1ccc(Cl)cc1", "AC50": "10.2 µM (active)"}, {"smiles": "CC1=C(/C=C/C(C)=C/C=C/C(C)=C/CO)C(C)(C)CCC1", "AC50": "34.6 µM (active)"}, {"smiles": "CC(=O)Oc1ccccc1C(=O)O", "outcome": "inactive"}, {"smiles": "COc1cccc2c1C(=O)c1c(O)c3c(c(O)c1C2=O)C[C@@](O)(C(=O)CO)C[C@@H]3O[C@H]1C[C@H](N)[C@H](O)[C@H](C)O1", "AC50": "0.00843 µM (active)"}]}, {"tested_on": "not listed separately", "assay": "IUF_NPC1_cytotoxicity_72hr: Cytotoxicity Assessment at 72 hours in the Leibniz Research Institute for Environmental Medicine (IUF) Neural Progenitor Cell Proliferation Assay (NPC1) (AID 2284332; active = hit-call score of the fitted dose curve at least 0.9, where 1 is the maximum;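 note: rising LDH signal means more cytotoxicity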)", "details": "not given", "summary_of_the_method": "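Human fetal neural progenitor spheres (0.3 mm) in EGF/FGF proliferation medium, 37C, exposed 72 h without renewal. LDH release in supernatant read by resorufin fluorescence; gain of signal scored relative to dynamic range.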", "values": [{"smiles": "OC[C@@H](O)[C@@H](O)[C@H](O)[C@H](O)CO", "outcome": "inactive"}, {"smiles": "C[Si]1(C)O[Si](C)(C)O[Si](C)(C)O[Si](C)(C)O1", "outcome": "inactive"}, {"smiles": "CC(=O)Oc1ccccc1C(=O)O", "outcome": "inactive"}]}]}
